From PubChem BioAssay come the findings set out here.

SMILES strings stand for the structures. Inconclusive results are not listed. Active and inactive are the calls of the source.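 Rule for the calls, unless noted: active = response below a set limit, under 55% cells CD8-positive and vesicle-bound, and CD8 cells' 90th-percentile brightness under 279; inactive = the rest.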

A short description of assay [1]: rapamycin-like changes in RPL19A-GFP expression – cell-based, S. cerevisiae, multiplex flow cytometry, primary screen (AID 1862; in the data active = percent of DMSO control GFP below about 86%;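 note: lower values mimic rapamycin by blocking the RPL19A rise seen in DMSO cells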). As to conditions: S. cerevisiae RPL19A-GFP strain, flow cytometry fluorescence, 3 h; at 10 µM; stronger effect = lower value. (In flow cytometry, cells or beads pass a laser one at a time.)
Assay [2] is described as follows: TOR pathway GLN3 branch reporter MEP2-GFP changes – S. cerevisiae, multiplex flow cytometry, primary screen (AID 1867;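 active = GFP response, as percent of the DMSO control, above the screen-wide mean plus 3 SD, about 139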;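 note: median GFP channel fluorescence of barcode-gated MEP2-GFP cells measured by flow cytometry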). As to conditions: S. cerevisiae MEP2-GFP strain, 3 h, at 10 µM, stronger effect = higher value, 100% means same as DMSO wells.
Assay [3] can be described thus: TOR pathway RTG branch CIT2 reporter changes – S. cerevisiae, GFP fusion, multiplex flow cytometry, primary screen (AID 1870;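 active = percent response above a set limit, the screen-wide mean plus 3 SD, cut at about 130% in these data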;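 note: barcoded CIT2-GFP strain pooled with four other GFP strains with rapamycin as positive control; median GFP fluorescence per well over plate mean of DMSO wells so 100% = DMSO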). As to conditions: S. cerevisiae CIT2-GFP expression, 3 h, at 10 µM, stronger effect = higher value.
Assay [4] can be described thus: TOR pathway LAP4-GFP level changes – S. cerevisiae, multiplex flow cytometry, primary screen (AID 1873;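 active = GFP signal, as percent of the solvent control, above the screen mean plus 3 SD, about 149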). As to conditions: S. cerevisiae LAP4-GFP expression, 3 h, at 10 µM, stronger effect = higher value.
Assay [5] can be described thus: yeast AGP1-GFP level changes, GLN3 branch – cell-based, multiplex flow cytometry, S. cerevisiae, primary screen (AID 1887;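 active = GFP signal above the screen-wide mean plus 3 SD, that is over about 124.5% of the solvent control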;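 note: AGP1-GFP fusion strain of S. cerevisiae within a five-strain barcoded multiplex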). The note with it: 3 h, at 10 µM, stronger effect = higher value.
Assay [6] can be described thus: reduced mouse 2C T cell binding to pMHC/ICAM-1 vesicles – MLPCN validation set, flow cytometry, LFA-1/ICAM-1 modulator project, pilot screen (AID 2523).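 For vesicle binding response: mean PE anti-B7-1 fluorescence of CD8+ cells relative to row control; 100% = QL9-loaded vesicles with DMSO vehicle in the same plate row.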 As to conditions: 2C mouse CD8+ T cells, at 7 µM, stronger effect = lower value; double positive events: measured here: CD8+/vesicle+ event percentage.
The target of assay [7] is Integrin beta-1 (Homo sapiens) + Integrin alpha-4 (Homo sapiens) (UniProt P13612+P05556). Kind of assay: alpha4beta1 integrin LIBS antibody binding reduction – U937 cells, HUTS-21 mAb, flow cytometry, validation set, VLA-4 allosteric modulator project, pilot screen (AID 2674;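 active = inhibition above 50%, about 3 SD of the validation set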;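 note: antibody binding induced by the VLA-4 ligand LDV present at three times its Kd; 0% = LDV ligand with antibody and no compound and 100% = antibody without LDV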). As to conditions: HUTS-21 LIBS mAb binding, at 6.7 µM, stronger effect = higher value, binding induced by LDV ligand.

Assay [8] is described as follows: calorie-restriction mimetic ROS inhibitors, yeast – validation compound set, pilot screen (AID 2706;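 active = superoxide response below 65% of plate, a cut near 3 SD across the whole screen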;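 note: yeast exposed to compound for one week at 30 degrees C before staining; 100% = mean of all compound wells on the same plate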). The note with it: S. cerevisiae aging, superoxide DHE fluorescence; at 10 µM; stronger effect = lower value.
Assay [9] concerns the target Beta-adrenergic receptor kinase 1 (Homo sapiens) (UniProt P25098). Kind of assay: GRK2 binders displacing RNA aptamer, biochemical, validation, human GRK2, bead flow cytometry (AID 488806;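 active = aptamer binding inhibition above 30%, about 3 SD of noise from non-fluorescent compounds; inactive = inhibition at or below 30%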). The note with it: bead-bound GRK2, FAM-aptamer displacement, at 10 µM, stronger effect = higher value.
The target in assay [10] is Beta-2 adrenergic receptor (Homo sapiens) (UniProt P07550). Kind of assay: agonist-induced loss of surface beta2AR – cell-based, FAP fluorogen, flow cytometry, validation set, pilot screen (AID 504459;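 active = percent response above 42, roughly 3 SD of non-fluorescent test compounds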;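 note: agonist-driven loss of surface beta2AR via internalization measured by FAP dye flow cytometry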). As to conditions: Am2.2-beta2AR cells, at 10 µM, stronger effect = higher value.
Assay [11] addresses AP-2 complex subunit beta (Homo sapiens) (UniProt P63010). Kind of assay: beta-arrestin/AP2 interaction blockers – biochemical, validation set, GST-AP2 beads, flow cytometry, pilot screen (AID 504541;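 active = inhibition above 54%, about 3 SD of non-fluorescent compounds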;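 note: AP2 carries R879A mutation and is captured from E. coli lysate; bead-bound FITC arrestin peptide fluorescence measuring arrestin peptide binding to AP2; 0% = DMSO wells and 100% = excess unlabeled arrestin peptide control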). As to conditions: FITC arrestin peptide, at 10 µM, stronger effect = higher value, AP2 beta2 appendage fragment, R879A mutant.
Assay [12] can be described thus: cytosolic pH regulators acting via V-ATPase – S. cerevisiae, pHLuorin, HTS validation (AID 504600; in the data active = response above about 15%;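 note: plate controls were DMSO for no effect and reference compound for full effect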). As to conditions: V-ATPase proton transport, at 10 µM, stronger effect = higher value.
Assay [13] concerns anti-desmoglein-3 scFv antibody binding to human DSG3. Kind of assay: blockers of pathogenic pemphigus antibody–desmoglein-3 binding – biochemical, validation compound set, bead-based, flow cytometry, pilot screen (AID 588368;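 active = binding below the plate cutoff, the plate median minus 3 SD, with a reading above zero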;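 note: signal is the median channel fluorescence of bead-bound GFP antibody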). As to conditions: Protein G beads, DSG3-Fc, scFv-GFP binding, at 10 µM, stronger effect = lower value.
Assay [14] in a line: Nile Red efflux blockade in pump-expressing yeast – validation compound set, multiplex, phenotypic, pilot screen (AID 588506;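 active = efflux inhibition above 0.42, the validation set average plus 4 SD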;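 note: Nile Red retained in cells so higher fluorescence means more efflux inhibition; 0 = negative control wells and 1 = enniatin B 25 µM full block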). The note with it: S. cerevisiae pump-expressing triplex, Nile Red efflux flow cytometry; at 10 µM; stronger effect = higher value; the pumps come from Candida albicans.
For assay [15], the target named is ATP-binding cassette sub-family B member 6 (Homo sapiens) (UniProt Q9NP58). Kind of assay: blockers of ABCB6-driven porphyrin uptake – K562-ABCB6 cells, flow cytometry, validation set, pilot screen (AID 588550;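 active = inhibition above the screen-wide mean plus 3 SD, about 51%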;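 note: 0% = DMSO wells and 100% = benzethonium chloride 70 µM positive control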). The note with it: K562-ABCB6 porphyrin accumulation, 1 h, at 10 µM, stronger effect = higher value.
The nature of assay [16]: AML differentiation inducers, ER-HoxA9 marrow cells – cell-based, GFP/MAC1 double positive, flow cytometry, validation set, primary screen (AID 588685;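 active = differentiation response of at least 50%, scaled between solvent and reference control, from cells with both markers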;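 note: compound exposure lasts four days before antibody staining and flow analysis; 0% = DMSO wells and 100% = 5 µM fulvestrant positive control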). The note with it: stronger effect = higher value, normalized: vehicle 0, fulvestrant 100.

Sequence of Integrin beta-1 (Homo sapiens) + Integrin alpha-4 (Homo sapiens) (P05556 whole entry, looked up): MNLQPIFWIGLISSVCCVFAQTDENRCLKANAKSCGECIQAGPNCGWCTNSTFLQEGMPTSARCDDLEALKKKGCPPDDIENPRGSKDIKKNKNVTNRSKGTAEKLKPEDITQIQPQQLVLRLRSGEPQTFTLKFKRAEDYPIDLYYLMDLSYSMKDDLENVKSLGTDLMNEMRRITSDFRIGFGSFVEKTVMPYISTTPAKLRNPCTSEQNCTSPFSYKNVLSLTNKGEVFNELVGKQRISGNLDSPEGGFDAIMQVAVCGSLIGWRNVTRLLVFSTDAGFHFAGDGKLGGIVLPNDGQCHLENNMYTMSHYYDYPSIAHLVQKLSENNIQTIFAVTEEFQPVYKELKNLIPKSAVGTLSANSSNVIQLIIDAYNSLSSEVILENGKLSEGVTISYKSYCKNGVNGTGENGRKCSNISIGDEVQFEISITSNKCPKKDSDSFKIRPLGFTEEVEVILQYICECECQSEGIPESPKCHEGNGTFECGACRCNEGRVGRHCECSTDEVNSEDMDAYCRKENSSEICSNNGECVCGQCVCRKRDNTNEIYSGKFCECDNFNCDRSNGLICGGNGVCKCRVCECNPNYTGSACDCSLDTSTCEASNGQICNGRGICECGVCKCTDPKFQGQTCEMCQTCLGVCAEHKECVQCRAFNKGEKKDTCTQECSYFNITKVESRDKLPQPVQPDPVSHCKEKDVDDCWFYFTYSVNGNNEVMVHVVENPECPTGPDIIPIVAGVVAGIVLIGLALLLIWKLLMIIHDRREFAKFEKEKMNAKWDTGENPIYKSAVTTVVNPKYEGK
Sequence of Integrin beta-1 (Homo sapiens) + Integrin alpha-4 (Homo sapiens) (P13612 whole entry, looked up): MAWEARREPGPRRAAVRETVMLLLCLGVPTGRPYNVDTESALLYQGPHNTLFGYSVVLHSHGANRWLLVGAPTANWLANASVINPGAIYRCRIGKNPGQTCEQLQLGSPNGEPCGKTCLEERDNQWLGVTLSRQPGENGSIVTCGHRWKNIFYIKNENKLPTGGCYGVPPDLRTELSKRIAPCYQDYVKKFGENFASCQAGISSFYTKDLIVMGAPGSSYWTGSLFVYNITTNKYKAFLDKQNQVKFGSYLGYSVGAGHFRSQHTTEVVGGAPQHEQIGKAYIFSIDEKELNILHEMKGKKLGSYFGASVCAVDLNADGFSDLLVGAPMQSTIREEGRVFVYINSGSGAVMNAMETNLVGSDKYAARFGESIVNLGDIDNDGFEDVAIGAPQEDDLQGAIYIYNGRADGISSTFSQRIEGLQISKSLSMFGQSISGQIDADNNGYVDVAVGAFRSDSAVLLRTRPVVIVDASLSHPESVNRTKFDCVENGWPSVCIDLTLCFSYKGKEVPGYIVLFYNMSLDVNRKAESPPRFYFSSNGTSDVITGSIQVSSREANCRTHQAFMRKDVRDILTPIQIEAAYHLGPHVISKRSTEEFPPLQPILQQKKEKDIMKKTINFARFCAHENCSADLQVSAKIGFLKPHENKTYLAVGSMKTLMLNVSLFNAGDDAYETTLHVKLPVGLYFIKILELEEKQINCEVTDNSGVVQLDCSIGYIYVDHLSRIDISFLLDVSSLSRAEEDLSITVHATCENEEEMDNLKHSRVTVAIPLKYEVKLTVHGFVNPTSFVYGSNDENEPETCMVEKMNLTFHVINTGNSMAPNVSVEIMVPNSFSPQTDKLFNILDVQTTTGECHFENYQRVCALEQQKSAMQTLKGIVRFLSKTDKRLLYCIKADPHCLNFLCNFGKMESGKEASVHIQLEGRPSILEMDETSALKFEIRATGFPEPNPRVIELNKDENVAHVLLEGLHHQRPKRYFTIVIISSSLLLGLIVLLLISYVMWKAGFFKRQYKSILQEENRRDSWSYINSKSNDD
Sequence of AP-2 complex subunit beta (Homo sapiens) (P63010 whole entry, looked up, the tested form may be a part, one chain of several): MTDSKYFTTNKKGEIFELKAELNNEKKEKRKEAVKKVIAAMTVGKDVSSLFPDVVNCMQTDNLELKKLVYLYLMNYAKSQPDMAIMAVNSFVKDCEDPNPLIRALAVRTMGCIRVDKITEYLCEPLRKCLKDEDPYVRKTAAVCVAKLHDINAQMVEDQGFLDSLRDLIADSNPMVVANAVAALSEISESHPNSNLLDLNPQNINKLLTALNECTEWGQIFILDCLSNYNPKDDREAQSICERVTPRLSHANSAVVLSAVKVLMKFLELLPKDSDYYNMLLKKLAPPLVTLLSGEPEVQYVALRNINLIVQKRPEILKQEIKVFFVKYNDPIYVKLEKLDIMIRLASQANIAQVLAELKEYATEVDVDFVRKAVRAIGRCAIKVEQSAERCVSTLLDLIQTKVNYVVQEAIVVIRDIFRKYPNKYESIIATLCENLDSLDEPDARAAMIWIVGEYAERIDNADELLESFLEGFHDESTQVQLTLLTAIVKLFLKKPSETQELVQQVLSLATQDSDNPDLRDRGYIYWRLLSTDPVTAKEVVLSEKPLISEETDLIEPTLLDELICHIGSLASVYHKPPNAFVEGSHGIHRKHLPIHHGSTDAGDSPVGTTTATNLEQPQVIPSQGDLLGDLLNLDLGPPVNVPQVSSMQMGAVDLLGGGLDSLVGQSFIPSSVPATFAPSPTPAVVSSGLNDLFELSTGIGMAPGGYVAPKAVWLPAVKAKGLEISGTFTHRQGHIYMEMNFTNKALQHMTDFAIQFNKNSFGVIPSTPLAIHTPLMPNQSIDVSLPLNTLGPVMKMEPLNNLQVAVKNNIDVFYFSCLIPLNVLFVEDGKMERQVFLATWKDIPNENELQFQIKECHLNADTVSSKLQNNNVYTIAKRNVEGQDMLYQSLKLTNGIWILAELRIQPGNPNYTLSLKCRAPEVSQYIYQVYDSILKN
Sequence of Beta-adrenergic receptor kinase 1 (Homo sapiens) (P25098 whole entry, looked up): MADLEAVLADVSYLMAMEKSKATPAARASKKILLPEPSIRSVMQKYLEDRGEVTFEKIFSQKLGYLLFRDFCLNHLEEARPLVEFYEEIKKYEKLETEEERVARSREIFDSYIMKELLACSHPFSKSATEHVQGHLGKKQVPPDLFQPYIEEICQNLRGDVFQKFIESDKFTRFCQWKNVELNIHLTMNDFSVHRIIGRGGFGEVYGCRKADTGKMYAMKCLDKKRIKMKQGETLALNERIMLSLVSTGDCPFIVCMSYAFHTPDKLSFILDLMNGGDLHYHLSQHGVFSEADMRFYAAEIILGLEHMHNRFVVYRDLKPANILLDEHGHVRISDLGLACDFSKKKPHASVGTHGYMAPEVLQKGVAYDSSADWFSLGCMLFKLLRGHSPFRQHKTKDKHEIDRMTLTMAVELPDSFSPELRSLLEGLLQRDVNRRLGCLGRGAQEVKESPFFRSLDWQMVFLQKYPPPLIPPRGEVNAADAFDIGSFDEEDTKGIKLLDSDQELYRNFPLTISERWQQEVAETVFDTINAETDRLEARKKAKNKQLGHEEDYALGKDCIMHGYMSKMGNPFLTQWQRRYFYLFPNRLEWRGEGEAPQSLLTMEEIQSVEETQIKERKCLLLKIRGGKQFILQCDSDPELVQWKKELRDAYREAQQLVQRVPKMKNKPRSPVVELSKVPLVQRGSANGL
Sequence of ATP-binding cassette sub-family B member 6 (Homo sapiens) (Q9NP58 whole entry, looked up): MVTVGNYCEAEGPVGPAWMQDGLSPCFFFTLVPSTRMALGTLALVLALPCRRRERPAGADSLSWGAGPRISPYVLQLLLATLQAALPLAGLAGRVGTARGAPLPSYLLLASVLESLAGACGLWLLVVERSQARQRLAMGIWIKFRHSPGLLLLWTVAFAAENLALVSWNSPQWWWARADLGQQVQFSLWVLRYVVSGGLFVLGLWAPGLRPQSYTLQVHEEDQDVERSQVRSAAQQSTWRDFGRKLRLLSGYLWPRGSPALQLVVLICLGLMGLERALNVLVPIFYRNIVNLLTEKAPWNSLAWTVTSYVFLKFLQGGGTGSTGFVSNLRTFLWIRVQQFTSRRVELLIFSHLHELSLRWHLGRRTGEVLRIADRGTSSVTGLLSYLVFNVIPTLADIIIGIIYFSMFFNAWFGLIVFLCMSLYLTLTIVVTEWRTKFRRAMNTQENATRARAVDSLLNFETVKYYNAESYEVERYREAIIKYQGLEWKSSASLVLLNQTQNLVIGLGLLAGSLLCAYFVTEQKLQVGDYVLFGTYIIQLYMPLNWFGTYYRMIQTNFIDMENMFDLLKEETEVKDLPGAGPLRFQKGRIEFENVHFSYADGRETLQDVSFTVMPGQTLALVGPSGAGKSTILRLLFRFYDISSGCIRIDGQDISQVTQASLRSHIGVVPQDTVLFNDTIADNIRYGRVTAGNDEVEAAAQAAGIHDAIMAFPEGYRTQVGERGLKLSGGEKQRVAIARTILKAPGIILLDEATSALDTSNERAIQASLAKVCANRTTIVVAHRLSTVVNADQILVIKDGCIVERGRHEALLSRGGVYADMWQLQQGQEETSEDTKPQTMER
Sequence of Beta-2 adrenergic receptor (Homo sapiens) (P07550 whole entry, looked up): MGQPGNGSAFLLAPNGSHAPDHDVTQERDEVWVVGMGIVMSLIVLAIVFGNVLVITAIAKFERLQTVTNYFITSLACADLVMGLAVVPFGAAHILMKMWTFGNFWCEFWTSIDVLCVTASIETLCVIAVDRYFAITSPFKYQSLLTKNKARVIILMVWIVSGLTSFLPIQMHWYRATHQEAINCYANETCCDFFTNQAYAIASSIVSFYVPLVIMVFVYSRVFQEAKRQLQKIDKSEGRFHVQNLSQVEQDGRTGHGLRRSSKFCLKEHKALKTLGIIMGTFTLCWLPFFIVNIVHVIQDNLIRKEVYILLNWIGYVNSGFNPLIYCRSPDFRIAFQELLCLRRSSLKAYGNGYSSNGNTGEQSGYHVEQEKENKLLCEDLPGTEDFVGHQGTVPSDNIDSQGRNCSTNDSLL

One may read the inhibition as the drop in the measured response relative to a control, in per cent. `CN=C(NC#N)NCCSCc1nc[nH]c1C`: the percent of DMSO control GFP in assay [1] is 102% (inactive). Besides, the GFP response vs DMSO was 101% (inactive) in [2] and 94.8% (inactive) in assay [4]. Moreover, in assay [3], the percent response of DMSO control is 109% (inactive). The GFP response, % of DMSO in [5] was 102% (inactive). The molecule also yielded a double positive events in assay [6] of 62.1%. The vesicle binding response in assay [6] was 195% (inactive). The inhibition in [7] is -14.5% (inactive); in assay [11] it was 5.55% (inactive); in assay [15], 9% (inactive). In addition, in assay [8], the superoxide response (% of plate) is 104% (inactive). The aptamer binding inhibition in [9] was -1% (inactive). Moreover, the response in assay [10] was 3.13% (inactive); in assay [12] it was 0.96% (inactive). Further, in assay [13], the binding (% of control) was 103% (inactive). In addition, the efflux inhibition (fraction of control) in assay [14] is -0.44 (inactive). The differentiation response in [16] is -10.4% (inactive).

For the molecule `O=C(CC1SC(=O)NC1=O)Nc1ccc(Cl)cc1` (stereo not given), in [1], the percent of DMSO control GFP was 101% (inactive). The GFP response vs DMSO in [2] was 104% (inactive); in assay [4], 98% (inactive). For the same molecule, the percent response of DMSO control in [3] is 108% (inactive). Also, the GFP response, % of DMSO in assay [5] is 108% (inactive). The molecule further returned a double positive events in [6] of 65.3%. The vesicle binding response in assay [6] was 193% (inactive). The inhibition in assay [7] was 6.95% (inactive); in assay [11] it was 1.72% (inactive); in [15] it was -3% (inactive). The superoxide response (% of plate) in assay [8] is 116% (inactive). Moreover, the aptamer binding inhibition in [9] is -1% (inactive). For the same molecule, the response is 2.95% (inactive) in assay [10] and 1.59% (inactive) in assay [12]. The binding (% of control) in assay [13] was 100% (inactive). Also, in assay [14], the efflux inhibition (fraction of control) is -0.205 (inactive). Besides, in [16], the differentiation response was -16.3% (inactive).

In the case of `Cc1oncc1C(=O)Nc1ccc(C(F)(F)F)cc1`, in [1], the percent of DMSO control GFP was 95.7% (inactive). The GFP response vs DMSO in assay [2] was 98.6% (inactive); in [4], 124% (inactive). For the same molecule, in assay [3], the percent response of DMSO control was 101% (inactive). The GFP response, % of DMSO in [5] is 105% (inactive). In assay [6], this molecule had a double positive events of 57.4%. Besides, the vesicle binding response in assay [6] is 171% (inactive). Besides, the inhibition in assay [7] is 3.99% (inactive); in assay [11], -2.96% (inactive); in assay [15] it was -7% (inactive). Moreover, in assay [8], the superoxide response (% of plate) is 101% (inactive). In addition, the aptamer binding inhibition in [9] was 10% (inactive). The response is -21.8% (inactive) in [10] and 6.73% (inactive) in assay [12]. For the same molecule, the binding (% of control) in assay [13] was 96% (inactive). For the same molecule, the efflux inhibition (fraction of control) in assay [14] is -0.04 (inactive). Moreover, the differentiation response in [16] was -4.99% (inactive).

In the case of `CCc1cc2c(=O)c(-c3ccc4c(c3)OCCO4)coc2c(CN2CCCCC2C)c1O` (stereo not given), the percent of DMSO control GFP in assay [1] was 103% (inactive). In addition, the GFP response vs DMSO is 98.6% (inactive) in [2] and 103% (inactive) in assay [4]. Also, the percent response of DMSO control in assay [3] was 91.8% (inactive). The GFP response, % of DMSO in [5] is 109% (inactive). In [6], this molecule gave a double positive events of 63.4%. For the same molecule, the vesicle binding response in [6] was 177% (inactive). Moreover, the inhibition in assay [7] is 14.2% (inactive); in assay [11], 9.88% (inactive); in [15], -2% (inactive). Further, the superoxide response (% of plate) in assay [8] was 65.8% (inactive). For the same molecule, the aptamer binding inhibition in assay [9] was 2% (inactive). The response in assay [10] is -18.8% (inactive); in assay [12], 3.99% (inactive). For the same molecule, in [13], the binding (% of control) was 112% (inactive). Moreover, the efflux inhibition (fraction of control) in [14] is -0.04 (inactive). In addition, the differentiation response in assay [16] is 15.7% (inactive).

With `CC12CCC(C(=O)NNc3ccccc3)(C(=O)C1=O)C2(C)C` (stereo not given), the percent of DMSO control GFP in assay [1] is 104% (inactive). Moreover, the GFP response vs DMSO was 97.4% (inactive) in [2] and 94.8% (inactive) in [4]. In addition, the percent response of DMSO control in assay [3] was 102% (inactive). For the same molecule, in assay [5], the GFP response, % of DMSO was 100% (inactive). This molecule also registered a double positive events in assay [6] of 62%. Further, the vesicle binding response in assay [6] was 217% (inactive). Further, the inhibition is -30.5% (inactive) in assay [7], 19.1% (inactive) in assay [11] and -14% (inactive) in [15]. The superoxide response (% of plate) in assay [8] was 105% (inactive). Further, the aptamer binding inhibition in [9] was 8% (inactive). Besides, the response is -5.89% (inactive) in [10] and -0.25% (inactive) in assay [12]. Also, the binding (% of control) in assay [13] is 101% (inactive). In addition, the efflux inhibition (fraction of control) in assay [14] is -0.03 (inactive). In addition, in assay [16], the differentiation response is 15.2% (inactive).
